From PubChem BioAssay (NCATS)
Several values for one entry are separate records, joined by “and”; a condition that tells them apart may be missing. Identical values can stand only once. Records with an inconclusive call do not appear. Where a structure was tested more than once in an assay, its records may differ in their call. Activity calls are given as the source filed them. Unless noted, calls follow the shape of the dose curve; as a rule, active = well fitted curve in the direction sought with a large enough effect; inconclusive = small, poorly fitted or top-dose-only effect, or another doubt; inactive = no such curve, though single readings can be large; an effect the other way counts as inactive or inconclusive.

Assays:
[1] = Cell Viability - Jurkat (AID 426;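 active = dose-dependent loss of cell ATP signal giving a full or clear fitted curve, ranked by lower potency value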;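 also: potency is read from the fitted curve at half-maximal effect; cells exposed to compound for 40 hours at 37 °C before ATP read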); settings: qHTS
Method in brief: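 Cytotoxicity taken as drop in cellular ATP (CellTiter-Glo luminescence, 20 min room temperature) after 40 hr, 37C treatment of 5000 Jurkat Clone E6-1 cells per well; concentration-response fitted with Hill equation for AC50.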

[2] = Cell Viability - Hek293 (AID 427;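 active = compounds whose dose-response curve shows a full or clear partial loss of cell viability, called from curve shape rather than a numeric limit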;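 also: potency is read from the fitted curve at half-maximal effect; cells exposed to compound for 40 hours at 37 °C before reading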); settings: qHTS
Method in brief: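 Luminescent ATP read-out (CellTiter-Glo, 20 min RT) after 40 hr compound exposure at 37 °C in complete medium. Signal normalized to DMSO (basal) and 100 uM tamoxifen (100% inhibition); concentration-response fitted with the standard Hill equation to give AC50.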

[3] = Cell Viability - SK-N-SH (AID 435; calls by dose curve;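 also: potency is read from the fitted curve at half-maximal effect; compound exposure lasted 40 h at 37 °C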); settings: SK-N-SH neuroblastoma cell viability qHTS
Method in brief: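 CellTiter-Glo ATP luminescence, 20 min RT read; cells pre-plated 5 hr, compound 40 hr at 37 °C, 1500 cells/well, complete medium. Normalized DMSO = 0, 100 uM tamoxifen = 100% inhibition; Hill-fit AC50.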

[4] = Cell Viability - SH-SY5Y (AID 544); settings: SH-SY5Y neuroblastoma cell viability; viability change, negative = cytotoxic: at 92.2 µM (top of the series);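 also: cells exposed to compound for 40 hours; 0% = DMSO alone and -100% = 100 µM tamoxifen; nearly all actives have a fitted effect of over 55% in size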
Method in brief: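 Cytotoxicity measured via ATP-dependent luciferase luminescence (CellTiter-Glo) following 40 h, 37 °C exposure of 1500 SH-SY5Y cells per well. Concentration-response data were fitted with the standard Hill equation to give AC50.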

[5] = target: Cytochrome P450 3A4 (Homo sapiens) (UniProt P08684); assay: qHTS Assay for Inhibitors and Substrates of Cytochrome P450 3A4 (AID 884); settings: recombinant CYP3A4, Luciferin-PPXE luminescence; series mostly up to 57.1 µM; also: % is scaled to controls: 0 for no effect and ±100 for the full control effect; nearly all actives have a fitted effect of over 50% in size
Sequence of Cytochrome P450 3A4 (Homo sapiens) (P08684 whole entry, looked up): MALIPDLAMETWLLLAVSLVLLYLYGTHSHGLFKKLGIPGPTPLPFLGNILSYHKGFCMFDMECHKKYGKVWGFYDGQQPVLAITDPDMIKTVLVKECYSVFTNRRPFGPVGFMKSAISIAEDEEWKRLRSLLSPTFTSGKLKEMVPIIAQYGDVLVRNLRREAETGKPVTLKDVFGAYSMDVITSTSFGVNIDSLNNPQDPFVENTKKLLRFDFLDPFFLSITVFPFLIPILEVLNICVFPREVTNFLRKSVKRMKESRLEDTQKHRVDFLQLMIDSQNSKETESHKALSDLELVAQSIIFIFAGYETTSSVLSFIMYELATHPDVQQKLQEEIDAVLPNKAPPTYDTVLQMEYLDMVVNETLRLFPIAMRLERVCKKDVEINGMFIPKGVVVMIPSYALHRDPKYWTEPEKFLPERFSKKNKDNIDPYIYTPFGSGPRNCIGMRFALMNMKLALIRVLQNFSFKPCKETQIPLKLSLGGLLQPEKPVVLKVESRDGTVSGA
Method in brief: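 Luminescent readout of luciferin produced by CYP3A4 (20 nM) dealkylation of Luciferin-PPXE, 25 uM (its KM). NADPH-driven reaction ran 60 min at RT after 10 min compound preincubation; data scaled to 57 uM ketoconazole as 100% inhibition.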

[6] = MultiTox-Fluor Cytotoxicity Assay - LYMP1-002 - Dead Cells (AID 960); settings: LYMP1-002 lymphoblastoid cells, dead-cell protease fluorescence; series mostly up to 46.1 µM;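 also: 0% = DMSO and 100% = tetraoctylammonium bromide; nearly all actives have a fitted effect of over 60% in size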
Method in brief: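 Dead-cell fluorescence (Ex/Em 485/520) after 16 h compound exposure at 37 C of LYMP1-002 lymphoblastoid cells in complete medium; AC50 by Hill equation, with data scaled between DMSO and 15 uM tetraoctylammonium bromide.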

[7] = Cell Viability - LYMP2-015 (AID 971); settings: LYMP2-015 lymphoblastoid cell viability; series mostly up to 92.2 µM;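 also: 0% = DMSO only and full effect = 92 µM tetraoctylammonium bromide; nearly all actives have a fitted effect of over 55% in size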
Method in brief: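 Cytotoxicity readout: decrease in intracellular ATP (CellTiter-Glo luminescence) in 2500 LYMP2-015 lymphoblastoid cells/well after 24 h compound exposure at 37 C. Concentration-response data fitted with the standard Hill equation to give AC50.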

[8] = Cell Viability - LYMP2-010 (AID 981); settings: LYMP2-010 lymphoblastoid cell viability, qHTS; series mostly up to 92.2 µM;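 also: cells exposed to compound for 24 hours at 37 °C; % is scaled to controls: 0 for no effect and ±100 for the full control effect; nearly all actives have a fitted effect of over 55% in size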
Method in brief: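 CellTiter-Glo ATP luminescence measured cytotoxicity after 24 h compound exposure at 37 C. LYMP2-010 cells were seeded at 2500/well, with tetraoctylammonium bromide as control; concentration-response curves gave AC50 values by the Hill equation.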

[9] = target: Vitamin D3 receptor (Homo sapiens) (UniProt P11473); assay: qHTS assay for small molecule agonists of vitamin D receptor signaling (AID 588543; calls by dose curve;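 also: 0% = DMSO basal and 100% = reference agonist control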); settings: HEK293T VDR-UAS-bla, beta-lactamase ratio, 16 h; series mostly up to 76.8 µM
Sequence of Vitamin D3 receptor (Homo sapiens) (P11473 whole entry, looked up): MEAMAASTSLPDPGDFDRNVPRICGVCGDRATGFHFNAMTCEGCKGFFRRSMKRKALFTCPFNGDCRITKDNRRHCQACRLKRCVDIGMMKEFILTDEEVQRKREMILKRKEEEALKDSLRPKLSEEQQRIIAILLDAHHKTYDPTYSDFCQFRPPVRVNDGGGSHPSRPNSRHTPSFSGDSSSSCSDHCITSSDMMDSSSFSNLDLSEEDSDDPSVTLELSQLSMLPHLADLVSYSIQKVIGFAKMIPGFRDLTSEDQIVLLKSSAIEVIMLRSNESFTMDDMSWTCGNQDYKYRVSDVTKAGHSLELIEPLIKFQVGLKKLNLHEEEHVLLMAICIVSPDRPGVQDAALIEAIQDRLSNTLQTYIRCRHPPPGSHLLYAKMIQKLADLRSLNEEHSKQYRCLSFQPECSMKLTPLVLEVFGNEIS
Method in brief: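 β-lactamase reporter, VDR-UAS-bla HEK293T, agonist mode. Cells plated 5 h at 37 °C, compound titration 16 h at 37 °C, CCF4 dye 2 h RT, ratio 460/530 nm. Hill fit → EC50, efficacy vs 50 nM 1α,25-(OH)2D3.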

[10] = qHTS assay for small molecule agonists of retinoid X receptor alpha signaling (AID 588544); settings: HEK293T RXRa-UAS-bla, beta-lactamase reporter, 18 h; 530 nm emission
[11] = target: Voltage-gated inwardly rectifying potassium channel KCNH2 (Homo sapiens) (UniProt Q12809); assay: qHTS Assay for Small Molecule Inhibitors of the Human hERG Channel Activity (AID 588834); settings: U2OS BacMam hERG, FluxOR thallium flux fluorescence; series mostly up to 92.2 µM;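 also: lower thallium flux fluorescence means stronger hERG block; nearly all actives have a fitted effect of over 50% in size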; also: potency is read from the fitted curve at half-maximal effect
Sequence of Voltage-gated inwardly rectifying potassium channel KCNH2 (Homo sapiens) (Q12809 whole entry, looked up): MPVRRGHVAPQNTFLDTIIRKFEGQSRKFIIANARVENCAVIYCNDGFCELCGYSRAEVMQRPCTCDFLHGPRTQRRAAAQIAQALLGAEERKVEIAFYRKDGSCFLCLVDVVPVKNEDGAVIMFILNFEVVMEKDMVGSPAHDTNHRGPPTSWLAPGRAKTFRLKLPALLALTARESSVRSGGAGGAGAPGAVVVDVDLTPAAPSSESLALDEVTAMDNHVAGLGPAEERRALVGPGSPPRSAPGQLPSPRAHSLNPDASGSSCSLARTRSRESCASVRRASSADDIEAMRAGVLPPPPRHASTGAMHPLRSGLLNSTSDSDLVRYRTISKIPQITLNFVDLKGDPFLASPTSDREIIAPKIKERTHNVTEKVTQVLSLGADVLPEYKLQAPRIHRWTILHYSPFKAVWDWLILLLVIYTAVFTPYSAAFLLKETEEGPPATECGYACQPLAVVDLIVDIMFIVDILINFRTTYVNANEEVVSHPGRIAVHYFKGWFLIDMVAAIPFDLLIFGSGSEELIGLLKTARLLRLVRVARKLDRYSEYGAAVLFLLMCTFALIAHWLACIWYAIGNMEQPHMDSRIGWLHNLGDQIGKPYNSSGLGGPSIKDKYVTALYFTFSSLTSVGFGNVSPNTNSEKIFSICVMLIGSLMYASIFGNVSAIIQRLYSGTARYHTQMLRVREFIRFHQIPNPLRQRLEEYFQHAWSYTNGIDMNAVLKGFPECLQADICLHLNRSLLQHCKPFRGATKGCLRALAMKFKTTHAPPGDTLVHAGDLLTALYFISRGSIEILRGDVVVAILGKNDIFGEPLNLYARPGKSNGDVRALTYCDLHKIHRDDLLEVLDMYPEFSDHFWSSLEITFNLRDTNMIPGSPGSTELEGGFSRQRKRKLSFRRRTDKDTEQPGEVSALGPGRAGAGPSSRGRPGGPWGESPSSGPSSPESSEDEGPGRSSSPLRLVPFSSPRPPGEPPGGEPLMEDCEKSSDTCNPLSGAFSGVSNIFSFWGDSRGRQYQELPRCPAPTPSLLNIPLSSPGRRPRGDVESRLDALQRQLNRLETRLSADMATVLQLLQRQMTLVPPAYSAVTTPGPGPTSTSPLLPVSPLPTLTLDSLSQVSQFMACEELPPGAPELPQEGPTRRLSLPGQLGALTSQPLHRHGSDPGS
Method in brief: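 Thallium-flux (FluxOR) read-out on FDSS: fluorescence read 10 s before and 2 min after stimulation buffer. hERG-BacMam-transduced U2OS cells, compound exposure about 10 min. AC50 by standard Hill equation.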

[12] = qHTS assay for small molecule activators of the p53 signaling pathway (AID 651743; active = well fitted activation curve with a large enough effect in the signal ratio, not every such curve was filed as active; the % refers to the signal ratio; also: potency is read from the fitted curve at half-maximal effect; as to activation: % of control where 0% means no effect); settings: HCT-116 p53RE-bla, beta-lactamase FRET ratio, 16 h; activation: stronger effect = higher value
Method in brief: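 Agonist-mode quantitative HTS in HCT-116 cells carrying a p53-response-element beta-lactamase reporter; 16 h compound treatment at 37 C, then FRET substrate loading for 2 h at room temperature and fluorescence read.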

[13] = qHTS assay for small molecule agonists of the antioxidant response element (ARE) signaling pathway measured by Nrf2-dependant transcriptional activity (AID 720636; active = well fitted curve in the direction sought with a large enough effect in the repeat runs; an effect the other way counts as inactive or inconclusive; also: % of control where 0% means no effect); settings: ARE-luc HepG2, Nrf2 luciferase reporter, 16 h; series mostly up to 92.4 µM
Method in brief: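 Quantitative HTS format in HepG2 cells stably expressing an ARE-luciferase reporter; 16 hr compound treatment at 37 C, luciferase signal detected with ONE-Glo.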

[14] = qHTS assay for small molecule antagonists of the retinoid-related orphan receptor gamma (ROR-gamma) signaling pathway - cell viability counter screen (AID 720652; active = well fitted curve in the direction sought with a large enough effect in the repeat runs; an effect the other way counts as inactive or inconclusive;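 also: CHO reporter cells with doxycycline-induced ROR-gamma expression; compound exposure lasted 16 hr before ATP read; % is scaled to controls: 0 for no effect and ±100 for the full control effect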); settings: RORgamma reporter cell line viability counter screen; series mostly up to 92.2 µM
Method in brief: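 Cytotoxicity counter screen: intracellular ATP (CellTiter-Glo luminescence) measured in the doxycycline-induced CHO RORE-luciferase reporter line after 16 hr compound exposure at 37 C, 5% CO2.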

[15] = qHTS assay for small molecule activators of the human pregnane X receptor (PXR) signaling pathway (AID 720659; call rule not given here; also: 0% is about no effect); settings: DPX-2 HepG2 CYP3A4-luciferase, 24 h; series mostly up to 92.3 µM
[16] = target: Glucocorticoid receptor (Homo sapiens) (UniProt P04150); assay: qHTS assay for small molecule agonists of glucocorticoid receptor signaling (AID 588532; active = well fitted curve in the direction sought with a large enough effect in the signal ratio, with a control signal flat; the % refers to the signal ratio;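 also: 100% = dexamethasone at 0.1 µM and 0% = DMSO only wells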); settings: HeLa MMTV-bla, beta-lactamase ratio, agonist, 18 h; stronger effect = higher value; percent of dexamethasone control, DMSO zero
Sequence of Glucocorticoid receptor (Homo sapiens) (P04150 whole entry, looked up): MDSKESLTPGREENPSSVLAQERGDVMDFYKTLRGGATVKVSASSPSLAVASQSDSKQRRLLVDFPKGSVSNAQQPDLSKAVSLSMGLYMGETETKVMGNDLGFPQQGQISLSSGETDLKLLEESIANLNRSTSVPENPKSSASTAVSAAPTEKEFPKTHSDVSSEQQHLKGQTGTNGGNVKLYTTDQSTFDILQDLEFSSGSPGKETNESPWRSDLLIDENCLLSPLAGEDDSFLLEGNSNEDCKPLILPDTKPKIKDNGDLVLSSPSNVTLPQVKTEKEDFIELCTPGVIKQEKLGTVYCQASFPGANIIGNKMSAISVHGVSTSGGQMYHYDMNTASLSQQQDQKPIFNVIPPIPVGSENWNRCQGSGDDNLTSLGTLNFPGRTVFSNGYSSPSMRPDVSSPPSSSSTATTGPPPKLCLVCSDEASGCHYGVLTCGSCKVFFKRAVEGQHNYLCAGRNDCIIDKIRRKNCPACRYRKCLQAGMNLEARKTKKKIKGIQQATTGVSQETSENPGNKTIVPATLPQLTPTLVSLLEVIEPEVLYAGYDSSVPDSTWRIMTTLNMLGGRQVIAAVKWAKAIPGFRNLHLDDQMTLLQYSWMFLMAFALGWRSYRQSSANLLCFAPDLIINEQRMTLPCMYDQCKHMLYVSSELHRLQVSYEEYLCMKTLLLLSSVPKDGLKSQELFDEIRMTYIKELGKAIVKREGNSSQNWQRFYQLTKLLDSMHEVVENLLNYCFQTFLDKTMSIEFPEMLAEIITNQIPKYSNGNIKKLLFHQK
Method in brief: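 Stimulation of a glucocorticoid response element-driven beta-lactamase gene was measured in HeLa cells. Responses were scaled between DMSO basal and 0.1 uM dexamethasone, then fitted for half-maximal stimulation.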

[17] = target: Thyroid hormone receptor beta (Homo sapiens) (UniProt P10828); assay: qHTS assay for small molecule agonists of thyroid hormone receptor beta signaling (AID 588545; calls by dose curve;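 also: 0% = DMSO only and 100% = 10 nM T3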); settings: TR-UAS-bla GripTite HEK 293, beta-lactamase ratio, agonist mode, 18 h; series mostly up to 76.7 µM
Sequence of Thyroid hormone receptor beta (Homo sapiens) (P10828 whole entry, looked up): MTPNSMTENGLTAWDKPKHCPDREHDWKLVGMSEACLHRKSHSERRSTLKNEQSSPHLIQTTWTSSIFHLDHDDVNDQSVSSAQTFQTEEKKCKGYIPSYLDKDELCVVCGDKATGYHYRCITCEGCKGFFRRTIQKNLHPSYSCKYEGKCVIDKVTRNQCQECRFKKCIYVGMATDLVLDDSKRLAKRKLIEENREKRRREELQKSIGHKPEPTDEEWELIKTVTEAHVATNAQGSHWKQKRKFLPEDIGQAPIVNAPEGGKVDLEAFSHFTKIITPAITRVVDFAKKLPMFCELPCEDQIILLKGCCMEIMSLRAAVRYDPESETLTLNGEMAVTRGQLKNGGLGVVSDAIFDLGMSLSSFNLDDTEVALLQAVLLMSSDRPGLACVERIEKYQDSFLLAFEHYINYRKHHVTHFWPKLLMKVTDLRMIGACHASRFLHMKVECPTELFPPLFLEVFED
Method in brief: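 TR-UAS-bla-GripTite HEK 293 cells in medium with 2% charcoal/dextran FBS, 0.1 mM NEAA and 1 mM sodium pyruvate were treated with titrated compounds for 18 hrs at 37 C. Beta-lactamase reporter was read with CCF4 dye (ex 405, em 460/530 nm); EC50 from Hill fits.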

[18] = qHTS assay for small molecule activators of the nuclear factor-kappa B (NF-kB) signaling pathway (AID 651749; active = well fitted activation curve with a large enough effect in the signal ratio; the % refers to the signal ratio; also: % of control where 0% means no effect); settings: NF-kB-bla ME-180 cells, beta-lactamase FRET ratio, 16 h; stronger effect = higher value
Method in brief: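 Human ME-180 cervical cells with an NF-kB-bla construct; compounds added via 23 nL pin transfer, DMSO as vehicle; incubation 16 hr. Reporter activity measured by FRET disruption.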

[19] = qHTS assay for small molecule disruptors of the mitochondrial membrane potential - 1 hr assay (AID 651754; calls by dose curve; also: nearly all actives have a fitted effect of over 35% in size; also: potency is read from the fitted curve at half-maximal effect); settings: series mostly up to 92.2 µM
Method in brief: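 Mitochondrial potential in living HepG2 cells after 1 hr compound treatment at 37C was read with Mito-MPS dye added for a further 30 min. Red aggregate and green monomer fluorescence were measured; loss of potential leaves dye as cytoplasmic monomers.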

[20] = target: Nuclear receptor ROR-gamma (Homo sapiens) (UniProt P51449); assay: qHTS assay for small molecule antagonists of the retinoid-related orphan receptor gamma (ROR-gamma) signaling pathway (AID 651802); settings: ROR-gamma antagonist cell reporter assay; series mostly up to 92.2 µM; also: nearly all actives have a fitted effect of over 60% in size; also: potency is read from the fitted curve at half-maximal effect
Sequence of Nuclear receptor ROR-gamma (Homo sapiens) (P51449 whole entry, looked up): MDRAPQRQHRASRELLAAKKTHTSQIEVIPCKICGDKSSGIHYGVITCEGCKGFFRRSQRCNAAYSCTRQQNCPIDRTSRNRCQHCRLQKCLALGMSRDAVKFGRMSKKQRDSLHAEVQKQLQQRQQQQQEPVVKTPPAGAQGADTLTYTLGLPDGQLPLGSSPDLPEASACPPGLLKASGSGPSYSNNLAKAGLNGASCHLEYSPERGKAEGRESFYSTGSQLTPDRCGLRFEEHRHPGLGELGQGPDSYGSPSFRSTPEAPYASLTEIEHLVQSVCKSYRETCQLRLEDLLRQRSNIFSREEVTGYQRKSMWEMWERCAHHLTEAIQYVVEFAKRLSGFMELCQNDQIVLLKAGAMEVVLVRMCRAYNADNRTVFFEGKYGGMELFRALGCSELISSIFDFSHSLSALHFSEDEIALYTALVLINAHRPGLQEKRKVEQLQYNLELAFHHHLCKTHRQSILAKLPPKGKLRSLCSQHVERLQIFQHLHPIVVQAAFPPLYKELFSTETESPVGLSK
Method in brief: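 Luminescence (One-Glo, 30 min RT) measured 16 h after compound addition and doxycycline induction at 37C. Reporter: RORE-luciferase under TET-inducible ROR-gamma in CHO cells.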

O=[N+]([O-])c1ccccc1Nc1ccccc1
active: Potency [11] 35.5 µM
inactive: Potency [1] > 92 µM | Potency [2] > 92 µM | Potency [3] > 92 µM | Potency [4] | Potency [5] | Potency [6] | Potency [7] | Potency [8] | Potency [9] | activation [12] -4.76% | Potency [13] | Potency [14] | outcome [15]
-18.5%: max response [10]

Oc1c(Cl)cc(Cl)c(Cl)c1Cl
active: Potency [1] 57 µM | Potency [12] 44.7 µM | Potency [19] 42.2 µM | Potency [20] 33.5 µM
inactive: Potency [2] > 92 µM | Potency [3] > 92 µM | Potency [5] | Potency [7] | Potency [8] | activation [16] 5.94% | Potency [9] | Potency [17] | Potency [11] | activation [12] 2.74% | activation [18] -0.537% and 2.41% | Potency [13] | Potency [14]
23.7% and -14.7%: max response [10]

COc1ccc([N+](=O)[O-])cc1N
inactive: Potency [1] > 92 µM | Potency [2] > 92 µM | Potency [3] > 92 µM | Potency [4] | Potency [5] | Potency [6] | Potency [7] | Potency [8] | activation [16] 2.11% and 1.38% | Potency [9] | Potency [17] | Potency [11] | activation [12] -2.91% and -2.52% | activation [18] 2.19% and -0.307% | Potency [19] | Potency [20] | Potency [13] | Potency [14] | outcome [15]
-3.38% and -0.384%: max response [10]

COc1ccc(C)cc1N
inactive: Potency [1] > 92 µM | Potency [2] > 92 µM | Potency [3] > 92 µM | Potency [6] | Potency [7] | Potency [8] | activation [16] 9.32% | Potency [9] | Potency [11] | activation [12] -5.11% | activation [18] -0.459% | Potency [19] | Potency [20] | Potency [13] | Potency [14] | outcome [15]
-1.98%: max response [10]

OCC(CBr)(CBr)CBr
inactive: Potency [1] > 92 µM | Potency [2] > 92 µM | Potency [3] > 92 µM | Potency [4] | Potency [5] | Potency [7] | Potency [8] | activation [16] 0.0544% | Potency [9] | Potency [17] | Potency [11] | activation [12] 0.524% | activation [18] 0.264% | Potency [19] | Potency [13] | Potency [14]
-4.28%: max response [10]

Oc1ccc2c(c1)OCO2
inactive: Potency [1] > 92 µM | Potency [2] > 92 µM | Potency [3] > 92 µM | Potency [4] | Potency [6] | Potency [7] | Potency [8] | activation [16] -0.95% | Potency [9] | Potency [17] | Potency [11] | activation [12] 4.65% | Potency [19] | Potency [20] | Potency [13] | Potency [14] | outcome [15]
-4.36%: max response [10]
